Inconclusive results are not listed. The list shows a part of the results. Calls of active or inactive are those of the source. Unless noted, the call rests on the fitted dose curve; in most records, active means well fitted curve in the direction sought with a large enough effect; inconclusive means small, poorly fitted or top-dose-only effect, or another doubt; inactive means no such curve, though single readings can be large; an effect the other way counts as inactive or inconclusive.
Legend:
[1] = target: Lysosomal acid glucosylceramidase (Homo sapiens) (UniProt P04062); assay: Glucocerebrosidase-p2 (AID 348; in the data active means potency below about 10 µM; further: potency means the concentration at half of the fitted maximal effect); settings: purified GBA, blue fluorogenic substrate, 40 min
Outline: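 Normal human glucocerebrosidase (0.2 nM) with blue fluorogenic substrate (80 uM final) in citrate/phosphate pH 5.9 with 10mM sodium taurocholate, 0.01% tween-20; 40 min RT, NaOH/glycine stop; fluorescence Ex 365/Em 440; AC50 from a titration from 0.6 nM upwards.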

[2] = AP1 Signaling Pathway (AID 357; active means well fitted curve in either direction with a large enough effect, not every such curve was filed as active;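 further: ME-180 reporter cells stimulated with EGF at its EC50 level; on the % scale 0 is the no-effect control and ±100 the full control effect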); settings: ME-180 AP-1-bla reporter, EGF-induced, beta-lactamase ratio, 5 h; at 7.69 µM (top of the series) unless noted
Outline: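 First, ME-180 AP-1-bla cells were cultured overnight at 37 °C in low-serum Opti-MEM. Next, titrated compounds with EC50 EGF were incubated 5 hours. Finally, CCF4 was added for 2.5 hours and the 460/530 nm ratio recorded.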

[3] = target: Cytochrome P450 1A2 (Homo sapiens) (UniProt P05177); assay: p450-cyp1a2 (AID 410; calls by dose curve;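 further: -100% = full effect of reference inhibitor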)
Outline: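 20nM CYP1A2, 100uM Luciferin-ME (=Km), 100mM KPO4; cpd 10 min RT; +NADPH regen, 60 min RT; stop/detect 20 min; luminescence. Normalized to furafylline 57 uM = full inhibition.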

[4] = NFAT Signaling Pathway (AID 444; active means well fitted curve in either direction with a large enough effect, not every such curve was filed as active;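 further: carbachol stimulus at about its EC50 of 1 µM final; on the % scale 0 is the no-effect control and ±100 the full control effect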); settings: Jurkat NFAT-bla M1, carbachol, beta-lactamase ratio, 5 h; at 7.69 µM (top of the series) unless noted
Outline: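 Read-out: CCF4 FRET ratio (460 nm/530 nm) after 1 h RT dye loading, used for %activity and AC50 from titration series. Cells: Jurkat NFAT-β-lactamase/M1 line, treated with compound plus 1 uM carbachol for 5 h, 37 °C.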

[5] = Stat Signaling Pathway (AID 446; active means well fitted curve in either direction with a large enough effect, not every such curve was filed as active;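 further: ME-180 cervical cancer cells given 40 pM IL-6 alongside compound; SIE-controlled beta-lactamase reporter measured as 460/530 nm FRET emission ratio; on the % scale 0 is the no-effect control and ±100 the full control effect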); settings: ME-180 (cervical carcinoma) SIE beta-lactamase reporter, IL-6 stimulated, 5 h; at 7.69 µM (top of the series) unless noted
Outline: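 FRET read-out (405 nm excitation, 460/530 nm emission) of a beta-lactamase reporter under a STAT-inducible element in ME-180 cervical carcinoma cells. Cells with compound receive 40 pM IL-6 for 5 h. Values are normalised to AC90 stimulation and AC90 JAK-inhibitor controls.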

[6] = target: Glucocorticoid receptor (Homo sapiens) (UniProt P04150); assay: GR-GFP Redistribution (AID 450;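 active means compounds whose dose series gives a full or clear partial fitted curve of increased nuclear translocation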; further: potency means the concentration at half of the fitted maximal effect); settings: U2OS GR-GFP nuclear translocation, laser cytometry, 2 h
[7] = target: Glucocorticoid receptor (Homo sapiens) (UniProt P04150); assay: GR-EFC Redistribution (AID 451; calls by dose curve; further: potency means the concentration at half of the fitted maximal effect); settings: CHO-K1 GR-EFC translocation, beta-gal luminescence, 2 h
Outline: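 Translocation of GR-ED fusion to nuclear EA restores b-gal, read by luminescence after 1 h room-temperature detection. Engineered CHO-K1 biosensor cells, 1,000/well, exposed 2 h at 37 C to titrations up to 46 uM final.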

[8] = target: Mitogen-activated protein kinase 10 (Mus musculus) (UniProt Q61831); assay: JNK3 AlphaScreen Assay (AID 530; active means well fitted curve in either direction with a large enough effect, not every such curve was filed as active;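 further: kinase came from lysate of stimulated human HepG2 cells; signal reports phosphorylation of biotinylated GST-cJun 1-79 at Ser73 with 10 µM ATP; on the % scale 0 is the no-effect control and ±100 the full control effect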)
Outline: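 Kinase buffer: 20 mM Tris-HCl pH 7.6, 10 mM MgCl2, 1 mM DTT, 0.1 mM Na3VO4, 0.01% Tween-20; ATP 10 uM. Substrate biotin-GST-cJun(1-79), enzyme from activated HepG2 lysates. Detection by Ser73 phospho-antibody AlphaScreen.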

[9] = target: 3',5'-cyclic-AMP phosphodiesterase 4B (Homo sapiens) (UniProt Q07343); assay: qHTS Assay for Inhibitors of PDE-IV (AID 607; active means well fitted activation curve with a large enough effect in the main read-out, with a control signal flat, not every such curve was filed as active; further: % of control where 0% means no effect)
Outline: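 Cell-based read-out of cAMP via a modified cyclic nucleotide-gated channel and membrane potential dye (535/590 nm) in HEK293 cells expressing PDE4 endogenously. Compounds tested up to 22.9 uM final; 100 uM RO 20-1724 reference.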

[10] = Confirmation and Secondary Assay for Modulators of Hemoglobin Beta Chain Splicing at IVS2 654 locus (AID 910);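 further: HeLa cells stably carrying EGFP split by mutant beta-globin IVS2-654 intron; per-well total GFP intensity by laser scanning cytometry after 2-day treatment; % of control where 0% means no effect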
Outline: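 Readout: per-well total peak green fluorescence (488 nm ex, 500–520 nm em) from objects 5–250 µm, reflecting correct splicing of an EGFP-654 reporter. Compounds were applied for 2 days at 37 °C to overnight-plated HeLa EGFP-654 cells; controls were DMSO and 500 nM IVS2-654 PNA.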

[11] = Confirmation and Secondary Assay for Modulators of Hemoglobin Beta Chain Splicing at IVS2 705 locus (AID 930);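 further: HeLa cells stably expressing the EGFP-705 splicing reporter; GFP fluorescence per well restored by corrected splicing of the IVS2-705 intron in EGFP; % of control where 0% means no effect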
Outline: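 First, HeLa EGFP-705 cells are seeded at 500/well in Optimem with 2% FCS and left overnight. Next, compound or DMSO is added for 2 days. Finally wells are laser-scanned and total peak GFP intensity scored.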

[12] = target: Ubiquitin carboxyl-terminal hydrolase 1 (Homo sapiens) (UniProt O94782); assay: Inhibitors of USP1/UAF1: Pilot qHTS (AID 504865);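 further: rhodamine fluorescence freed from ubiquitin-rhodamine substrate followed over time; top concentration of the series differs between compounds; on the % scale 0 is the no-effect control and ±100 the full control effect; nearly all actives have a fitted effect of over 35% in size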
Outline: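 USP1/UAF1 complex at 1 nM preincubated 15 min at room temperature with compound, then Ub-Rho substrate added at 150 nM final. Fluorescence (480/540 nm) read kinetically in 50 mM HEPES pH 7.8, 0.5 mM EDTA, 1 mM TCEP, 0.1 mg/ml BSA, 0.01% Tween-20.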

[13] = qHTS Assay for Inhibitors of Fructose-1,6-bisphosphate Aldolase from Giardia Lamblia: Coupling assay counterscreen confirmation (AID 2795); further: on the % scale 0 is the no-effect control and ±100 the full control effect; nearly all actives have a fitted effect of over 55% in size
Outline: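 Readings at 525 nm excitation and 598 nm emission follow a two-step room-temperature protocol: 10 min of compound (up to 57.5 uM final) with coupling enzyme reagent, then 20 min with substrate and AmpLite Red detection reagent.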

[14] = target: Fructose-bisphosphate aldolase A (Oryctolagus cuniculus) (UniProt P00883); assay: qHTS Assay for Inhibitors of Fructose-1,6-bisphosphate Aldolase from Giardia Lamblia: Rabbit FBPA Selectivity (AID 2794); further: on the % scale 0 is the no-effect control and ±100 the full control effect; nearly all actives have a fitted effect of over 60% in size
Outline: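 To triage Class I aldolase inhibitors, rabbit FBPA activity is followed through a glyceraldehyde-3-phosphate-linked enzyme cascade feeding AmpLite Red. Compounds (up to 57.5 uM final) sit 10 min with coupling enzymes before substrate; fluorescence is read 20 min later.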

Glucocorticoid receptor (Homo sapiens), sequence (P04150 whole entry, looked up, the tested form may be a part): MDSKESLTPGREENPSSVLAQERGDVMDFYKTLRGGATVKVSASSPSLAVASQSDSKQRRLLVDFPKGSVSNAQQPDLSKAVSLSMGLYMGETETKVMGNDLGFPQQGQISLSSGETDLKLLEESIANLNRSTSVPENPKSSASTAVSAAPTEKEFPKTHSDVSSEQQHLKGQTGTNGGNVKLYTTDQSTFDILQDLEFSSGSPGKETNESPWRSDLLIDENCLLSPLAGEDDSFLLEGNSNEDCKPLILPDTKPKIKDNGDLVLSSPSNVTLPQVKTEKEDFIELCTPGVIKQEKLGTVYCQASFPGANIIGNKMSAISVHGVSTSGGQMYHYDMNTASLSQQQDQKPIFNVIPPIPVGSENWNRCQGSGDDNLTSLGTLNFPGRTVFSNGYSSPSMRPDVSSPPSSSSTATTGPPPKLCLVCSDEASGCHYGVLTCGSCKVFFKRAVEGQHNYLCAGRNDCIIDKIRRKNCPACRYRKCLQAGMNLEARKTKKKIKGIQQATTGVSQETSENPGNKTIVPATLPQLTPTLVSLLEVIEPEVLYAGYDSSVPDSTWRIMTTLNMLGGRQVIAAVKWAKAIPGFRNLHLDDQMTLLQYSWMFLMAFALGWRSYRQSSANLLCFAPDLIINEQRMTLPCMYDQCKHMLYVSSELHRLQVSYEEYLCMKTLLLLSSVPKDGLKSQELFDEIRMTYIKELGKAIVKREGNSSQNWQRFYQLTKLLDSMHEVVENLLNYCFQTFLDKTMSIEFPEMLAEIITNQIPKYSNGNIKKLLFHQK
Lysosomal acid glucosylceramidase (Homo sapiens), sequence (P04062 whole entry, looked up): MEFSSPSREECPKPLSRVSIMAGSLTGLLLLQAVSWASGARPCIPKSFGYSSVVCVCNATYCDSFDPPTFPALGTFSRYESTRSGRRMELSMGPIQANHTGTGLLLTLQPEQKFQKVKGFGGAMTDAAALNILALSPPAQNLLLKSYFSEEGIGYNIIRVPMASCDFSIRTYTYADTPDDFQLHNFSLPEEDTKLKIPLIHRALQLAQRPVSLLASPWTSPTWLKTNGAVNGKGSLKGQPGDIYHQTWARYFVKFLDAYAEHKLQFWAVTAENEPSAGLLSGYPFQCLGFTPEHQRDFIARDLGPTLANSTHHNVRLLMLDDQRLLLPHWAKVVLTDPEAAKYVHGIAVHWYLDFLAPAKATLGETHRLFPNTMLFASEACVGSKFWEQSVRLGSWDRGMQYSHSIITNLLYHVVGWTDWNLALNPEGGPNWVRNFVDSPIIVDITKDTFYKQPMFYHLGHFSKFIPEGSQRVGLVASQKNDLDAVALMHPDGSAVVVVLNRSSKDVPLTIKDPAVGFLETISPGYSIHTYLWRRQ
Ubiquitin carboxyl-terminal hydrolase 1 (Homo sapiens), sequence (O94782 whole entry, looked up): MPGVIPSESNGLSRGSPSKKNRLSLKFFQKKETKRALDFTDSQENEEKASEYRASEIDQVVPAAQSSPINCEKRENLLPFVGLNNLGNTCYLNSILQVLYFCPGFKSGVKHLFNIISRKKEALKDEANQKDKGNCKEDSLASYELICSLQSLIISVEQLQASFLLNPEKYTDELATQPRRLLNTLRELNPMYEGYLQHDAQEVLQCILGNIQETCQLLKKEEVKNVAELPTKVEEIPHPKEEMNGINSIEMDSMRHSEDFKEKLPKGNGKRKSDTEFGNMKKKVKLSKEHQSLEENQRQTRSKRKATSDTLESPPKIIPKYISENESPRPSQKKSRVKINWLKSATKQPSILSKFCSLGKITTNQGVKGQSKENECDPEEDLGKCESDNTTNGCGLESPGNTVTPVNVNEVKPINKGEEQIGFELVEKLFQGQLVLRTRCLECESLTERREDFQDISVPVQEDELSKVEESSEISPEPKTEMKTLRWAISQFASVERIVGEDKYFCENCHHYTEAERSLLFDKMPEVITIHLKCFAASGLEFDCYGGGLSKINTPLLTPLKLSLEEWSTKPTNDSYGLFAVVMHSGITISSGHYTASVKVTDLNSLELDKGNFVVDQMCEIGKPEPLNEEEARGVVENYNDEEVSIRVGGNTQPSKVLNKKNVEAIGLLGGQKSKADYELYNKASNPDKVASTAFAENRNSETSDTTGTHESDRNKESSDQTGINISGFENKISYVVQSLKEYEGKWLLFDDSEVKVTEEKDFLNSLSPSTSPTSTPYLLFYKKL
Cytochrome P450 1A2 (Homo sapiens), sequence (P05177 whole entry, looked up): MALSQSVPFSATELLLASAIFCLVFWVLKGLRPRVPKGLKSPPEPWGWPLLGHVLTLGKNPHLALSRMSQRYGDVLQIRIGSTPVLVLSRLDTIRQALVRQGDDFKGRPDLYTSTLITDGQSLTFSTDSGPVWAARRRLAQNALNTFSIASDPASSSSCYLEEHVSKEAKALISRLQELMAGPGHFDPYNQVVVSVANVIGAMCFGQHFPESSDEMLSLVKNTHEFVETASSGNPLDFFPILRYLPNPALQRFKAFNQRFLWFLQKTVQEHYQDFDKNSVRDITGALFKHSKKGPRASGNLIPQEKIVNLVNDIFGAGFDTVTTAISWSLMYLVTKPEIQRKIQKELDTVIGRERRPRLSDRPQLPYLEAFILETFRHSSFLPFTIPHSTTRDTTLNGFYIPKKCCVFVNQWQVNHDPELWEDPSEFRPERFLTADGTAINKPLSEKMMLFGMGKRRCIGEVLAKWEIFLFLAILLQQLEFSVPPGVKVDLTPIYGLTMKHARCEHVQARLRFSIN
Fructose-bisphosphate aldolase A (Oryctolagus cuniculus), sequence (P00883 whole entry, looked up): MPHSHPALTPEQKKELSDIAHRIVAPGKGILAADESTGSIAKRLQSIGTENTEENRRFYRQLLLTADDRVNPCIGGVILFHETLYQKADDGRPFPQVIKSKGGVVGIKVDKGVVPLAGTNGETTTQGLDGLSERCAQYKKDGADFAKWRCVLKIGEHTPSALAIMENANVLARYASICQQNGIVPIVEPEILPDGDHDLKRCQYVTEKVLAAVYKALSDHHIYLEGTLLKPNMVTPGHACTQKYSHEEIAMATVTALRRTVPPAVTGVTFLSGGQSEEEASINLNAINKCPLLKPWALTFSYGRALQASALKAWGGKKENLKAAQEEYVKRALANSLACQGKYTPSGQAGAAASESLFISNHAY
3',5'-cyclic-AMP phosphodiesterase 4B (Homo sapiens), sequence (Q07343 whole entry, looked up): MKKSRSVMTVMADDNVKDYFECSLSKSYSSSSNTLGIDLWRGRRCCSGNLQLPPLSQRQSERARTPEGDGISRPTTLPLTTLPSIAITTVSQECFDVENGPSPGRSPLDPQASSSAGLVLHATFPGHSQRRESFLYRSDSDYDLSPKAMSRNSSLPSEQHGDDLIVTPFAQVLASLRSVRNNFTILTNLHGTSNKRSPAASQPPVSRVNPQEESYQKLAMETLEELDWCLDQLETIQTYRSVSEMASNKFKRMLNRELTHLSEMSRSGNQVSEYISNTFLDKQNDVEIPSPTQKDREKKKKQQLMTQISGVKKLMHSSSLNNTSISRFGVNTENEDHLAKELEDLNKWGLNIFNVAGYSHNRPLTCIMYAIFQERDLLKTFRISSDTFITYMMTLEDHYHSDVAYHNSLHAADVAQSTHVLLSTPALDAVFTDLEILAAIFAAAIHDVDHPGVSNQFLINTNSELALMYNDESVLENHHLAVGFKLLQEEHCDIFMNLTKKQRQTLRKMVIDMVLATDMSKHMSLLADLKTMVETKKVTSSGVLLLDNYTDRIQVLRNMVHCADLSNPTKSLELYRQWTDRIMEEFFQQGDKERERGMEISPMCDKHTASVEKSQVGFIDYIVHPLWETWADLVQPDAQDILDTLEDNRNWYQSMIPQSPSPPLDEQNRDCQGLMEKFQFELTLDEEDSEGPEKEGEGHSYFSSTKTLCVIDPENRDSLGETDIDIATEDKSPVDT

CN(C)Cc1ccccc1-c1ccc2ncnc(NC3CCNCC3)c2c1
inactive: Potency [1] > 11.4 µM | activity change, negative = inhibition [2] 20.2% | Potency [3] | activity change, negative = inhibition [4] -12.2% | activity, negative = inhibition [5] -2.13% | Potency [6] > 46 µM | Potency [7] > 46 µM | Potency [8] | Potency [9] | outcome [10] | outcome [11] | Potency [12]

O=c1nc(N/N=C/c2ccco2)cn[nH]1
inactive: outcome [13]

CN(C)CCOc1ccc(Cl)cc1C(C)(C)C
inactive: outcome [14]
